Here are results for 38 compounds from PubChem BioAssay (NCI).

Compounds without any hit were thinned out: in the full panel of roughly 83,000, 20% have a hit.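 Each cell line was grown in a 96-well plate and treated with one concentration of compound for 48 hours. Values below 10 were considered active.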 Activity calls are given as the source filed them.

One experiment concerns HS 578T breast. Briefly: NCI-60 one-dose screen, 48 h (100 = growth as untreated, 0 = no growth, -100 = all killed). The following applies: 10 µM unless noted.
For the compound `C=C1C(=O)O[C@H]2[C@H]1CC/C(COC(=O)NCCc1ccc(Br)cc1)=C\CC[C@@]1(C)O[C@@H]21`, the growth is 22.9% (inactive).
The same measure, in the same setting: to `O=C(O)c1ccc(-n2cc(CNc3ccc(C(F)(F)F)cc3)c(-c3ccccc3)n2)cc1` belongs 93.7% (inactive); to `C=C1C(=O)O[C@H]2[C@H]1CC/C(COC(=O)NCCc1cccc(OC)c1)=C\CC[C@@]1(C)O[C@@H]21`, 57.9% (inactive).
Regarding `Nc1ccc(S(=O)(=O)c2ccc(Cl)cc2)cc1`, the growth is 96% (inactive).
Consider `C/C(=C\c1csc(C)n1)[C@@H]1C[C@@H]2O[C@]2(C)CCC[C@H](C)[C@H](O)[C@@H](C)C(=O)C(C)(C)[C@@H](O)CC(=O)N1`, for which the growth is -61.7% (active).
On the same count and under the same terms, to `CCNC(=O)C1CCCN1C(=O)C(CCCN=C(N)N)NC(=O)C(CC(C)C)NC(=O)C(CC(C)C)NC(=O)C(Cc1ccc(O)cc1)NC(=O)C(CO)NC(=O)C(Cc1c[nH]c2ccccc12)NC(=O)C(Cc1cnc[nH]1)NC(=O)C1CCC(=O)N1` (stereo not drawn) belongs 81.2% (inactive); to `O=C(O)C(=Cc1c2ccccc2cc2ccccc12)C(=O)O`, 106% (inactive); to `CCCCCCCCCCn1cc[n+](C)c1`, 30.3% (inactive).
On to `Cc1oc2ncnc(Nc3ccccc3)c2c1C(=O)NCCO`, for which the growth was 90.5% (inactive).
On the same count and under the same terms, to `O=C(Nc1ccc(I)cc1)c1cc([N+](=O)[O-])ccc1O` belongs 16.1% (inactive); to `O=C1C2=C(C(=O)c3c(O)ccc(O)c31)N(c1cccnc1)Cc1ccccc1O2`, 26.1% (inactive); to `CCCCCCc1nc2c(c(C)nn2-c2ccccc2)c2c1CCCCC2`, 106% (inactive).
With `COc1ccc(-c2nc3sccn3c2-c2ccnc(NCCCNS(=O)(=O)c3ccc(C)cc3)n2)cc1`, the growth is 66.2% (inactive).
The same measure, in the same setting: to `NC(=O)c1cccc(N2Cc3ccccc3OC3=C2C(=O)c2c(O)ccc(O)c2C3=O)c1` belongs 20.9% (inactive); to `Nc1cccc2c1CN(C1CCC(=O)NC1=O)C2=O` (stereo not drawn), 112% (inactive); to `COc1ccc2c(c1)C(=O)/C(=C/c1ccc(O)cc1)O2`, 73.5% (inactive).
Still for that read-out and setting: then `COc1cccc(-c2nc3sccn3c2-c2ccnc(NCCCNS(=O)(=O)c3ccc(F)cc3)n2)c1`, with 57.3% (inactive); and `O=C1NCC(c2cc3ccccc3[nH]c2=O)Nc2ccccc21` (stereo not drawn), with 99.4% (inactive).
Still for that read-out and setting: then `COC1=CC(c2ccc[nH]2)=N/C1=C\c1[nH]c(C)c(C(=O)CCCCC(=O)NCc2ccccc2)c1C`, with 72% (inactive); and `COc1ncc(-c2ccc3ncnc(Nc4cccc(Cl)c4)c3c2)cc1NS(=O)(=O)C1CC1`, with 13.6% (inactive); and `C=C1C(=O)O[C@H]2[C@H]1CC/C(Cn1cc(-c3ccsc3)nn1)=C\CC[C@@]1(C)O[C@@H]21`, with 28.2% (inactive).
`C=C1C(=O)O[C@H]2[C@H]1CC/C(COC(=O)NCCc1ccc(OC)cc1)=C\CC[C@@]1(C)O[C@@H]21`: the growth was 46% (inactive).
As for `CCN(C(=O)c1cc2ccccc2[nH]1)[C@H]1CCC[C@@H](NCc2ccc(OC)cc2)C1`, the growth was 89.3% (inactive).
Still for that read-out and setting: to `COc1ccc(C2NC3=C(CCCC3)C(C#N)(C#N)C2(C#N)C#N)cc1` (stereo not drawn) belongs 98% (inactive).
Same read-out and setting: then `CCCCCc1c(C)[nH]c(/C=c2\[nH]/c(=C3/C=c4ccccc4=N3)cc2OC)c1C`, with -37.1% (active).
On to `Nc1c(C(=O)Nc2cccc(Cl)c2Cl)sc2nc3c(cc12)C(=O)CCC3`, for which the growth was 88.2% (inactive).
For `O=C1CCC/C=C\C[C@H]2C=CC(=O)/C2=C/C[C@H](C/C=C\CC(F)(F)F)O1`, the growth is 23.2% (inactive).
The same measure, in the same setting: to `COc1ccc(/C=C/C(=O)/C=C/c2cc3ccc(Cl)cc3[nH]c2=O)cc1` belongs 90.5% (inactive).
On to `N#Cc1c(NC(=O)c2ccc([N+](=O)[O-])o2)[n+]([O-])c2cc(F)c(F)cc2[n+]1[O-]`, for which the growth was 158% (inactive).
As to `CC(CCc1ccccc1)NC(=O)c1n[nH]c(=O)c2ccccc12` (stereo not drawn), the growth is 96.8% (inactive).
The same measure, in the same setting: to `COc1ccc(/C=C/c2cc(N3CCOCC3)c3cc(F)c(F)cc3n2)cc1OC` belongs 74.7% (inactive).
Still for that read-out and setting: to `CC(C)C[C@H](NC(=O)Cn1ccc(NCc2ccccc2)cc1=O)B(O)O` belongs 8.69% (active); to `CCNc1nc(N2CC(=O)Nc3cc(OC)ccc32)c2ccccc2n1`, 7.61% (active); to `COc1ccc(/C=C/c2nc(N3CCOCC3)c3nc(Cl)c(Cl)cc3n2)cc1OC`, 113% (inactive).
`O=S=Nc1ccc([N+](=O)[O-])cc1`: the growth was 95% (inactive).

A further experiment deals with NCI/ADR-RES ovarian. The description is as above. Conditions: 10 µM unless noted.
Take `C=C1C(=O)O[C@H]2[C@H]1CC/C(COC(=O)NCCc1ccc(Br)cc1)=C\CC[C@@]1(C)O[C@@H]21`: the growth is 58.4% (inactive).
Same read-out and setting: to `COc1ccc(C(=O)/C=C/c2ccc(/C=C/c3cc(OC)c(OC)c(OC)c3)cc2)cc1` belongs 50% (inactive); to `COc1ccc(C2CC(=O)Nc3c2c(C)nn3-c2nc3ccccc3[nH]2)cc1OC` (stereo not drawn), 77.7% (inactive).
As to `O=C(O)c1ccc(-n2cc(CNc3ccc(C(F)(F)F)cc3)c(-c3ccccc3)n2)cc1`, the growth is 101% (inactive).
The same measure, in the same setting: to `C=C1C(=O)O[C@H]2[C@H]1CC/C(COC(=O)NCCc1cccc(OC)c1)=C\CC[C@@]1(C)O[C@@H]21` belongs 80% (inactive); to `Nc1ccc(S(=O)(=O)c2ccc(Cl)cc2)cc1`, 95.2% (inactive); to `C/C(=C\c1csc(C)n1)[C@@H]1C[C@@H]2O[C@]2(C)CCC[C@H](C)[C@H](O)[C@@H](C)C(=O)C(C)(C)[C@@H](O)CC(=O)N1`, -70.2% (active).
Same read-out and setting: then `CCNC(=O)C1CCCN1C(=O)C(CCCN=C(N)N)NC(=O)C(CC(C)C)NC(=O)C(CC(C)C)NC(=O)C(Cc1ccc(O)cc1)NC(=O)C(CO)NC(=O)C(Cc1c[nH]c2ccccc12)NC(=O)C(Cc1cnc[nH]1)NC(=O)C1CCC(=O)N1` (stereo not drawn), with 97.8% (inactive).
On the same count and under the same terms, then `O=C(O)C(=Cc1c2ccccc2cc2ccccc12)C(=O)O`, with 98.3% (inactive); and `CCCCCCCCCCn1cc[n+](C)c1`, with 82.2% (inactive); and `Cc1oc2ncnc(Nc3ccccc3)c2c1C(=O)NCCO`, with 102% (inactive).
In the case of `O=C(Nc1ccc(I)cc1)c1cc([N+](=O)[O-])ccc1O`, the growth is 29.1% (inactive).
The same measure, in the same setting: to `C[C@]12CC[C@@H]3c4cc(O)c(O)cc4CC[C@H]3[C@@H]1CC[C@@H]2O` belongs 28.5% (inactive); to `O=C1C2=C(C(=O)c3c(O)ccc(O)c31)N(c1cccnc1)Cc1ccccc1O2`, 13.4% (inactive); to `CCCCCCc1nc2c(c(C)nn2-c2ccccc2)c2c1CCCCC2`, 110% (inactive).
Same read-out and setting: to `COc1ccc(-c2nc3sccn3c2-c2ccnc(NCCCNS(=O)(=O)c3ccc(C)cc3)n2)cc1` belongs 20.8% (inactive); to `NC(=O)c1cccc(N2Cc3ccccc3OC3=C2C(=O)c2c(O)ccc(O)c2C3=O)c1`, 10% (inactive).
The same measure, in the same setting: then `Nc1cccc2c1CN(C1CCC(=O)NC1=O)C2=O` (stereo not drawn), with 104% (inactive); and `COc1ccc2c(c1)C(=O)/C(=C/c1ccc(O)cc1)O2`, with 104% (inactive).
As for `COc1cccc(-c2nc3sccn3c2-c2ccnc(NCCCNS(=O)(=O)c3ccc(F)cc3)n2)c1`, the growth is 15.5% (inactive).
Same read-out and setting: to `O=C1NCC(c2cc3ccccc3[nH]c2=O)Nc2ccccc21` (stereo not drawn) belongs 111% (inactive); to `COC1=CC(c2ccc[nH]2)=N/C1=C\c1[nH]c(C)c(C(=O)CCCCC(=O)NCc2ccccc2)c1C`, 42% (inactive); to `COc1ncc(-c2ccc3ncnc(Nc4cccc(Cl)c4)c3c2)cc1NS(=O)(=O)C1CC1`, 40.8% (inactive).
Same read-out and setting: to `C=C1C(=O)O[C@H]2[C@H]1CC/C(Cn1cc(-c3ccsc3)nn1)=C\CC[C@@]1(C)O[C@@H]21` belongs 32% (inactive); to `C=C1C(=O)O[C@H]2[C@H]1CC/C(COC(=O)NCCc1ccc(OC)cc1)=C\CC[C@@]1(C)O[C@@H]21`, 78.9% (inactive).
The same measure, in the same setting: to `CCN(C(=O)c1cc2ccccc2[nH]1)[C@H]1CCC[C@@H](NCc2ccc(OC)cc2)C1` belongs 88.4% (inactive); to `COc1ccc(C2NC3=C(CCCC3)C(C#N)(C#N)C2(C#N)C#N)cc1` (stereo not drawn), 101% (inactive).
On to `CCCCCc1c(C)[nH]c(/C=c2\[nH]/c(=C3/C=c4ccccc4=N3)cc2OC)c1C`, for which the growth was -20.6% (active).
The same measure, in the same setting: then `Nc1c(C(=O)Nc2cccc(Cl)c2Cl)sc2nc3c(cc12)C(=O)CCC3`, with 73.4% (inactive).
The same measure, in the same setting: to `O=C1CCC/C=C\C[C@H]2C=CC(=O)/C2=C/C[C@H](C/C=C\CC(F)(F)F)O1` belongs 8.83% (active).
The same measure, in the same setting: then `COc1ccc(/C=C/C(=O)/C=C/c2cc3ccc(Cl)cc3[nH]c2=O)cc1`, with 103% (inactive).
As for `N#Cc1c(NC(=O)c2ccc([N+](=O)[O-])o2)[n+]([O-])c2cc(F)c(F)cc2[n+]1[O-]`, the growth is 102% (inactive).
On the same count and under the same terms, to `CC(CCc1ccccc1)NC(=O)c1n[nH]c(=O)c2ccccc12` (stereo not drawn) belongs 121% (inactive); to `COc1ccc(/C=C/c2cc(N3CCOCC3)c3cc(F)c(F)cc3n2)cc1OC`, 4.66% (active).
As to `CC(C)C[C@H](NC(=O)Cn1ccc(NCc2ccccc2)cc1=O)B(O)O`, the growth was 80.7% (inactive).
Still for that read-out and setting: then `CCNc1nc(N2CC(=O)Nc3cc(OC)ccc32)c2ccccc2n1`, with 0.157% (active); and `COc1ccc(/C=C/c2nc(N3CCOCC3)c3nc(Cl)c(Cl)cc3n2)cc1OC`, with 99.4% (inactive); and `O=S=Nc1ccc([N+](=O)[O-])cc1`, with 99.4% (inactive).
